Data published in PubChem BioAssay.
The source made the active and inactive calls.

Key:
[1] = biological target: Albumin (Bos taurus) (UniProt P02769); test: compounds binding labelled BSA control protein – biochemical, small-molecule microarray, Alexa647 label, 635/667 nm fluorescence, artefact control for SMM control protein annotation, profiling panel (AID 1118); conditions: BSA-A647 binding, fluorescence 635 nm, higher = more signal;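 note: score merges 667 nm emission intensity and signal-to-noise per printed compound spot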
[2] = probe aXIP binding to arrayed compounds – biochemical, NeuroSMM set, 635/667 nm fluorescence, primary screen (AID 1119); conditions: small-molecule microarray, higher = more signal, called active from +8 up or from −8 down;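 note: probe is the protein aXip251-270 applied at 1 µg/mL to compound-printed slides; binding of probe to printed compounds measured as 667 nm fluorescence plus signal to noise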
[3] = probe aNOTCH3 binding on compound microarray – biochemical, small-molecule microarray, 635/667 nm fluorescence, primary screen (AID 1120); conditions: higher = more signal;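 note: probe is a biotin-tagged antibody raised against NOTCH3 rather than NOTCH3 protein; score merges spot fluorescence near 667 nm with spot signal to noise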
[4] = probe aNOTCH2 binding on compound microarray – biochemical, small-molecule microarray, 635/667 nm fluorescence, primary screen (AID 1121); conditions: higher = more signal;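 note: score merges feature fluorescence read at 667 nm with its signal to noise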
[5] = biological target: Carbonic anhydrase 2 (Homo sapiens) (UniProt P00918); test: compounds binding carbonic anhydrase 2 – biochemical, small-molecule microarray, Alexa647-labelled CAII, profiling panel (AID 1122); conditions: CAII-A647 binding fluorescence, higher = more signal
[6] = COS7 lysate on small-molecule microarray, probe aHis, 635 nm (AID 1123); conditions: COS7 cell lysate, fluorescence, higher = more signal;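 note: z-score combines 667nm fluorescence intensity with signal-to-noise per printed compound spot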
[7] = probe aLAP1 signal on lysate-treated microarray – cell lysate, small-molecule microarray, COS7 lysate, primary screen (AID 1124); conditions: probe aLAP1, fluorescence, higher = more signal;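 note: lysate comes from COS7 cells expressing LAP1 and is applied at 0.3 µg/mL; score merges spot fluorescence near 667 nm with signal-to-noise over triplicate slides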
[8] = test system: Sam68 (KHDRBS1); test: compounds binding KHDRBS1 protein – biochemical, small-molecule microarray, 635 nm fluorescence, primary screen (AID 1125); conditions: higher = more signal;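 note: score merges 667 nm channel intensity with signal to noise over triplicate slides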
[9] = test system: Chordin-like protein 2 (CHRDL2); test: compounds binding chordin-like 2 – biochemical, small-molecule microarray, 635 nm fluorescence, primary screen (AID 1126); conditions: fluorescence 635 nm, higher = more signal;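 note: printed compound slides probed with Chrdl2 protein at 4 µg/mL for 1 h at 4 C; score merges 667 nm emission intensity with signal to noise over three replicate slides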
[10] = biological target: Concanavalin-A (Canavalia ensiformis) (UniProt P02866); test: compounds binding concanavalin A lectin – biochemical, small-molecule microarray, Alexa647 label, 635 nm, artefact control for SMM control protein annotation, primary screen (AID 1127); conditions: ConA-A647 binding fluorescence, higher = more signal;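 note: z combines 667 nm emission intensity with signal-to-noise across three replicate slides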
[11] = compounds binding Alexa647 anti-His antibody – biochemical, small-molecule microarray, 635 nm fluorescence, artefact control for SMM control protein annotation, primary screen (AID 1128); conditions: higher = more signal;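 note: score merges feature fluorescence with signal-to-noise for each printed compound spot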
[12] = test system: Human papillomavirus type 1a E7 protein (residues 1-88); test: HPV1a E7 small-molecule binders, primary screen, biochemical, small-molecule microarray, residues 1-88, 635 nm (AID 1129); conditions: small-molecule microarray binding, fluorescence 635 nm; higher = more signal
[13] = biological target: Focal adhesion kinase 1 (Homo sapiens) (UniProt Q05397); test: PTK2 protein binding on printed compound slides – biochemical, small-molecule microarray, 635/667 nm fluorescence, BSA, DTT, primary screen (AID 1130); conditions: 635 nm fluorescence, higher = more signal;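 note: composite of spot emission at 667 nm and signal to noise over triplicate slides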
[14] = test system: Fibrinogen (Alexa647-labelled); test: Alexa647-fibrinogen binding to printed small molecules – biochemical, small-molecule microarray, 635/667 nm fluorescence, artefact control for SMM control-protein annotation, profiling panel (AID 1131); conditions: fibrinogen-A647 binding fluorescence, higher = more signal;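 note: z-score merges 667 nm fluorescence with per-spot signal-to-noise over triplicate slides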
[15] = biological target: Follistatin (Homo sapiens) (UniProt P19883); test: FST protein binding to printed compounds – biochemical, small-molecule microarray, 635/667 nm fluorescence, primary screen (AID 1132); conditions: 635 nm fluorescence, higher = more signal
[16] = biological target: Fibroblast growth factor 2 (Homo sapiens) (UniProt P09038); test: basic fibroblast growth factor binding to printed compounds – biochemical, small-molecule microarray, 635/667 nm fluorescence, primary screen (AID 1133); conditions: FGF2, fluorescence 635/667, higher = more signal
[17] = JC-1 mitochondrial potential readout, lung cancer cells – cell-based, A549, JC-1 fluorescence, basal, 24 h, 100 nL, profiling panel (AID 1138); conditions: higher = more signal;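 note: A549 lung adenocarcinoma cells under basal conditions with no added stimulus; test concentration not given here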
[18] = test system: Lefty1; test: Lefty1 protein binding to printed compounds – biochemical, small-molecule microarray, 635/667 nm fluorescence, primary screen (AID 1139); conditions: fluorescence 635/667, higher = more signal
[19] = test system: wheat germ agglutinin (Triticum aestivum), Alexa647-labelled; test: Alexa647-WGA lectin binding to printed small molecules – biochemical, small-molecule microarray, 635/667 nm fluorescence, artefact control for SMM control-protein annotation, profiling panel (AID 1140); conditions: WGA-A647 binding, 635 nm fluorescence, higher = more signal;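 note: score merges 667 nm feature emission with signal to noise over triplicate slides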
[20] = biological target: Luciferin 4-monooxygenase (Photinus pyralis) (UniProt P08659); test: inhibition of purified Photinus pyralis luciferase – biochemical, luminescence, purified enzyme, 2006 set, primary screen (AID 1141); conditions: purified firefly luciferase, SteadyGlo luminescence, 30 min; higher = more signal, called active from +8 up or from −8 down;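 note: cell-free assay with purified firefly luciferase at 100 ng per well in PBS; test concentration not given here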
Luciferin 4-monooxygenase (Photinus pyralis), sequence (P08659 whole entry, looked up): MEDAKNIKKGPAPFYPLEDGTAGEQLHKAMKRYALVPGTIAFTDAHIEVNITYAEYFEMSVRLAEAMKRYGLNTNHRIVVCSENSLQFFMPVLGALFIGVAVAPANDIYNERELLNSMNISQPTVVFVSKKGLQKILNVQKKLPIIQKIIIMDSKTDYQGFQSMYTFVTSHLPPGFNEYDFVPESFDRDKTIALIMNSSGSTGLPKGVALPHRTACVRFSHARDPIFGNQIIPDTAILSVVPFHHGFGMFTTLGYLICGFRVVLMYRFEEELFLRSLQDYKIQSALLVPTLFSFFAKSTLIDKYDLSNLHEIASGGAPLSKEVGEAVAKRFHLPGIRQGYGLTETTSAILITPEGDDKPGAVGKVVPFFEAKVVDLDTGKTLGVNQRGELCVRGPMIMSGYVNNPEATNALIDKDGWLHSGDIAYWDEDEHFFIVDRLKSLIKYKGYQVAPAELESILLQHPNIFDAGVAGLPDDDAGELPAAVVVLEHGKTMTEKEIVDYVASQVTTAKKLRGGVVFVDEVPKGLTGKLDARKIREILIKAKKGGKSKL

Fibroblast growth factor 2 (Homo sapiens), sequence (P09038 whole entry, looked up): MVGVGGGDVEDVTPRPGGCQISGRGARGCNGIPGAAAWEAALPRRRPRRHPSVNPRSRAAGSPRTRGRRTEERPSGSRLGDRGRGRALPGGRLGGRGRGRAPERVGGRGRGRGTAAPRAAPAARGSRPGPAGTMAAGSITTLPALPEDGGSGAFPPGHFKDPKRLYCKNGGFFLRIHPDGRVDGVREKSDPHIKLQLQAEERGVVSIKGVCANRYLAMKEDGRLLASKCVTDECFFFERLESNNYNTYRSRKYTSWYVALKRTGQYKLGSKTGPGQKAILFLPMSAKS
Concanavalin-A (Canavalia ensiformis), sequence (P02866 whole entry, looked up): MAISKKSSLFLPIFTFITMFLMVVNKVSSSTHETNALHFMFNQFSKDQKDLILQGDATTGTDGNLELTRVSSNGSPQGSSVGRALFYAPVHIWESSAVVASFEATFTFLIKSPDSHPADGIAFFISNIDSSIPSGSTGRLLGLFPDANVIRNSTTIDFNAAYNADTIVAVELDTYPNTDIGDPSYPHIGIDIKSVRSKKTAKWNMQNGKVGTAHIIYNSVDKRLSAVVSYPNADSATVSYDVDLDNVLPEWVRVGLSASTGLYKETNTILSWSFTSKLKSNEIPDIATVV
Focal adhesion kinase 1 (Homo sapiens), sequence (Q05397 whole entry, looked up): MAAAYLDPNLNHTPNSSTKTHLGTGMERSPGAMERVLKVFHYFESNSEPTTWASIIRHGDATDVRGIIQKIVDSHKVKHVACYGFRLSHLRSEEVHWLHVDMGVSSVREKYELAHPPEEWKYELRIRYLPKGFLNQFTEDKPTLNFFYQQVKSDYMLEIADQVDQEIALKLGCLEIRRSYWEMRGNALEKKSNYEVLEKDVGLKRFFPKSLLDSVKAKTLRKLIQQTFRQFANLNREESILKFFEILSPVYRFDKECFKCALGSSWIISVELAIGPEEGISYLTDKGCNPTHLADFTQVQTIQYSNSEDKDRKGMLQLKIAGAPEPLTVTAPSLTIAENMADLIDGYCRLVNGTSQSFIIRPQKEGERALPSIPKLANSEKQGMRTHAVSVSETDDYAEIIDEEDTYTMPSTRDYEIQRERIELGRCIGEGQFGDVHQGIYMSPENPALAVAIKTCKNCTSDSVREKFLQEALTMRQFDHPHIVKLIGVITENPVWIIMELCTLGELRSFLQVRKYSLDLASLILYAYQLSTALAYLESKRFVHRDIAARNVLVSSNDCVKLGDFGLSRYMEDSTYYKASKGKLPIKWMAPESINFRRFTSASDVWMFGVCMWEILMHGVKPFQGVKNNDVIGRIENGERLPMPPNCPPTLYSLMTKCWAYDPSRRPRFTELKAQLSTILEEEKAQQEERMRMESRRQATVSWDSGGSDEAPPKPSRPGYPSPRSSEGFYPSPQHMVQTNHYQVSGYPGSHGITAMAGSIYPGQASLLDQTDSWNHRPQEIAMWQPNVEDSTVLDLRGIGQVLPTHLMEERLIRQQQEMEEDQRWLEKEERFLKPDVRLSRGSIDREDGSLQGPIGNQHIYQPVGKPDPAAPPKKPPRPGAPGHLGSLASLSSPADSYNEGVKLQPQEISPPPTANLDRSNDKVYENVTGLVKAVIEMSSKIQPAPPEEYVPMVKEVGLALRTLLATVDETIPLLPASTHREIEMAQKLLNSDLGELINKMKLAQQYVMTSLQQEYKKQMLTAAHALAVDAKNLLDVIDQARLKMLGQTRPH
Albumin (Bos taurus), sequence (P02769 whole entry, looked up): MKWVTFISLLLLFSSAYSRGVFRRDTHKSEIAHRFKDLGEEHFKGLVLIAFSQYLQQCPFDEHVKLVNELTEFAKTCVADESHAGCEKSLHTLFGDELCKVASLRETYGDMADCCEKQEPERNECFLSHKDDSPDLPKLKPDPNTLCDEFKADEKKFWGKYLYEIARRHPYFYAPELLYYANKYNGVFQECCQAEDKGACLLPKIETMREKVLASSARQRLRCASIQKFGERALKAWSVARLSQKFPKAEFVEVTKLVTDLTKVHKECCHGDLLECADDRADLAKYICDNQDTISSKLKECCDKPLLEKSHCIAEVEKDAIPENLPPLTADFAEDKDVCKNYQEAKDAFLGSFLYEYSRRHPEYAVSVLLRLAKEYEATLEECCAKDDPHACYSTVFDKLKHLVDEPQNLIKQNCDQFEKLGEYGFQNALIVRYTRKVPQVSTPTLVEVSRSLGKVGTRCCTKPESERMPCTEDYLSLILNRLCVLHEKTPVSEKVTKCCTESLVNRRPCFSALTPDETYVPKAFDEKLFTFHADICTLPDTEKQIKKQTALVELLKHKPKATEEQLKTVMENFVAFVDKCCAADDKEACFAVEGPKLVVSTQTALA
Follistatin (Homo sapiens), sequence (P19883 whole entry, looked up): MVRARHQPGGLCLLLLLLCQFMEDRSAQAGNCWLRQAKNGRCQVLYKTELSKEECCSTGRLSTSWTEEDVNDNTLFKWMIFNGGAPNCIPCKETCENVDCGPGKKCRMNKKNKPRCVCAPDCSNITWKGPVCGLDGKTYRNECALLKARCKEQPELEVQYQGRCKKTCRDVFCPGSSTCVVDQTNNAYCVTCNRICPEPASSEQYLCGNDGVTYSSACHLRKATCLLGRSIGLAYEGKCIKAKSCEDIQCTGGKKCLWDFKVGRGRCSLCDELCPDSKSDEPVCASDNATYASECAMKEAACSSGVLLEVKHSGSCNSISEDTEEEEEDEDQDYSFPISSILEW

SMILES	composite z-score [1]	composite Z-score [2]	composite z-score [3]	composite z-score [4]	composite z-score [5]	composite z-score [6]	composite z-score [7]	composite z-score [8]	composite z-score [9]	composite z-score [10]	composite z-score [11]	composite z-score [12]	composite z-score [13]	composite z-score [14]	composite z-score [15]	composite z-score [16]	z-score [17]	composite z-score [18]	composite z-score [19]	z-score [20]
COc1ccc(C(=O)Nc2ccc(CN3C(=O)[C@]4(O[C@H](CC(=O)N5Cc6ccccc6C[C@H]5CO)[C@@H]([Si](C)(C)c5ccc(OC)cc5)[C@@H]4C)c4ccccc43)cc2)cc1	-0.254	-0.236 (inactive)	-0.0377	-0.0995	0.151	1.1	0.0688	1.17	1.14	0.67	1.46	1.16	0.353	0.547	1.1	1.35	-0.615	1.08	0.75	-0.379 (inactive)
CC(C)NC(=O)[C@@]1(C)c2ccccc2C(=O)N(Cc2ccc(OC(F)(F)F)cc2)[C@H]1c1ccc(CO)cc1	0.484	-0.263 (inactive)	-0.367	-0.0995	0.607	1.54	0.173	0.844	-1.02	-0.04	0.22	-0.14	-0.232	-0.535	-0.333	-0.843	-0.19	-1.44	-0.641	-0.183 (inactive)
[N-]=[N+]=Nc1ccccc1C[C@@]1(C(=O)NCCN2CCOCC2)N=C(c2ccc(OCCCO)cc2)O[C@@H]1c1ccccc1N=[N+]=[N-]	0.832	-0.0662 (inactive)	0.351	-0.0211	0.556	2.51	0.865	1.3	-0.198	1.04	2.81	1.24	0.587	0.989	1.2	0.752	-0.381	0.383	0.898	-1.71 (inactive)
COC(=O)[C@@]1(Cc2ccc(F)cc2)[C@H]2c3cc(C(=O)N(C)C)n(Cc4ccc(OC(F)(F)F)cc4)c3C[C@H]2CN1C(=O)c1ccccc1	0.239	-0.249 (inactive)	0.11	-0.078	0.0217	0.398	0.0642	-0.0367	-0.0356	0.296	0.348	0.626	0.0291	0.572	0.216	0.016	0.561	-0.182	0.341	1.6 (inactive)
CCOC(=O)C1=CC[C@@H](c2ccccc2)N(S(=O)(=O)c2ccc(C)cc2)[C@H]1c1ccccc1	0.831	-0.563 (inactive)	0.107	-0.0806	0.453	0.69	-0.561	0.749	-0.221	1.07	0.271	1.17	0.428	0.915	-0.0842	-0.486	2.45	-0.381	0.991	1.16 (inactive)
